The values that follow come from PubChem BioAssay (NCI).

Structures are written as SMILES. Compounds without any hit were thinned out: in the full panel of roughly 83,000, 20% have a hit.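 The endpoint reported here, percent growth, reads 100 for growth as untreated, 0 for no net growth and -100 for all cells dead.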 Unmarked numbers belong to inactive results. Active and inactive are the calls of the source. Rule for the calls: active = growth percent below 10; inactive = the rest.

Some test systems named below: SK-MEL-2 melanoma; EKVX NSCLC; SN12C renal; UO-31 renal; TK-10 renal; ACHN renal; CAKI-1 renal; CCRF-CEM leukemia; MOLT-4 leukemia; A498 renal.
Holding throughout (assay): NCI-60 one-dose screen, 48 h (100 = growth as untreated, 0 = no growth, -100 = all killed)
What all share (conditions): 10 µM unless noted

Consider `O=C(CCl)N(C1CCCCC1)C1CCCCC1`, for which the growth in the assay with SK-MEL-2 melanoma was 108%; in the assay on EKVX NSCLC, 104%; in the assay with SN12C renal, 107%; with UO-31 renal, 98.3%; in the assay with TK-10 renal, 104%; with ACHN renal, 109%. For the same compound, the growth with CAKI-1 renal is 98.7%; in the assay on CCRF-CEM leukemia it was 42.6%; in the assay on MOLT-4 leukemia, 110%.
In the case of `COc1ccc(/C=C2\Oc3cc(OCCCN4CCCC4)ccc3C2=O)c(OC)c1`, the growth with SK-MEL-2 melanoma was 103%; in the assay with EKVX NSCLC, 96.1%; with SN12C renal it was 91.8%; with UO-31 renal it was 74.9%; in the assay with TK-10 renal it was 103%; in the assay on ACHN renal, 91.4%. Also, the results for the growth with CAKI-1 renal, in the assay on CCRF-CEM leukemia and in the assay on MOLT-4 leukemia were 91.9%, 11.9% and 32.7%, respectively.
Consider `O=c1[nH]c(-c2ccccc2)nc(CN2CCCCC2)c1O`, for which the growth in the assay on SK-MEL-2 melanoma was 111%; with EKVX NSCLC, 112%; in the assay on SN12C renal, 93.9%; with UO-31 renal it was 95.1%; in the assay on TK-10 renal, 108%; in the assay on ACHN renal it was 106%. Also, the growth is 91.5% in the assay on CAKI-1 renal, 96.8% with CCRF-CEM leukemia and 120% in the assay with MOLT-4 leukemia.
Take `CCN(CC)c1ccc(/C=C2\Oc3ccc(O)c(I)c3C2=O)cc1`: the growth in the assay with SK-MEL-2 melanoma was 62.3%; in the assay on EKVX NSCLC, 73.3%; in the assay with SN12C renal it was 76.9%; with UO-31 renal it was 46.3%; in the assay with TK-10 renal, 74.2%; in the assay on ACHN renal, 54.9%. The growth in the assay on CAKI-1 renal is 68.4%; with CCRF-CEM leukemia, 13.3%; with MOLT-4 leukemia it was 16.4%.
For `COC(=O)c1nc(-c2ccccc2)oc1S(=O)(=O)N1CCN(c2cccc(Cl)c2)CC1`, the growth in the assay with SK-MEL-2 melanoma was 90%; in the assay on EKVX NSCLC it was 93.4%; with SN12C renal, 74.5%; with UO-31 renal, 62.9%; in the assay with TK-10 renal, 89.4%; in the assay with ACHN renal, 84.8%. For the same compound, the growth in the assay with CAKI-1 renal was 32.6%; in the assay on CCRF-CEM leukemia, 4.91% (active); in the assay with MOLT-4 leukemia it was 39.3%.
For `O=c1cc/c(=N\Nc2ccccc2)c(=O)/c1=N/Nc1ccccc1`, the growth in the assay on SK-MEL-2 melanoma is 126%; with EKVX NSCLC, 100%; in the assay on SN12C renal, 112%; in the assay on UO-31 renal, 97.5%; in the assay on TK-10 renal, 170%; in the assay on ACHN renal, 99.7%. Further, the growth with A498 renal was 93%; in the assay with CCRF-CEM leukemia it was 86.7%; with MOLT-4 leukemia, 106%.
As for `N/C(=N\C(N)=N\c1nc2ccccc2s1)c1cccc(Br)c1`, the growth in the assay on SK-MEL-2 melanoma is 106%; in the assay with EKVX NSCLC, 73.2%; in the assay on SN12C renal it was 50.7%; with UO-31 renal, 24.7%; in the assay with TK-10 renal, 157%; in the assay on ACHN renal, 84.8%. Besides, the figures for the growth with CAKI-1 renal, in the assay on CCRF-CEM leukemia and with MOLT-4 leukemia were 68.8%, 55.8% and 77.6%, respectively.
`CCN1C(=O)N(CC)C2C1NN=c1s/c(=C\c3cccnc3)c(=O)n12` (centres undefined): the growth in the assay on SK-MEL-2 melanoma is 51.5%; with EKVX NSCLC it was 45.5%; in the assay on SN12C renal, 45.2%; with UO-31 renal, 46.8%; in the assay with TK-10 renal, 80.7%; with ACHN renal, 42.9%. Besides, the values for the growth with CAKI-1 renal, in the assay on CCRF-CEM leukemia and with MOLT-4 leukemia were 47.5%, 14.1% and 26.5%, respectively.
Regarding `C=C1CCC2C3(C)COC(c4ccccc4)OC3CCC2(C)C1/C=C/C1=CCOC1=O` (centres undefined), the growth was 51.3% with SK-MEL-2 melanoma; 96.1% with EKVX NSCLC; 24% in the assay on SN12C renal; 52.6% with UO-31 renal; 61.3% with TK-10 renal; 71.3% in the assay on ACHN renal. Further, the growth in the assay with A498 renal is 106%; in the assay with CCRF-CEM leukemia it was -46.7% (active); in the assay on MOLT-4 leukemia it was 45.5%.
On to `Cc1c(C(=N)C(C#N)C#N)c(=N)oc2c1ccc1ccccc12`, for which the growth in the assay on SK-MEL-2 melanoma is 26.6%; in the assay on EKVX NSCLC it was 26.9%; with SN12C renal, 88.7%; with UO-31 renal it was 85.5%; with TK-10 renal, 121%; with ACHN renal, 86.4%. Moreover, the growth was 85.2% with A498 renal, 66.1% in the assay on CCRF-CEM leukemia and 64.3% in the assay with MOLT-4 leukemia.
`C=C[C@@H]1C[C@H](O)Cc2ccccc2N1`: the growth in the assay on SK-MEL-2 melanoma was 123%; in the assay with EKVX NSCLC, 107%; in the assay with SN12C renal, 103%; in the assay on UO-31 renal it was 99.5%; in the assay on TK-10 renal, 95.5%; with ACHN renal, 107%. Besides, the growth in the assay on A498 renal is 99.9%; with CCRF-CEM leukemia, -30.7% (active).
On to `COc1ccc(Nc2[nH]n3c(=O)cc(C)nc3c2C(N)=O)c(OC)c1`, for which the growth was 94% in the assay on SK-MEL-2 melanoma; 101% in the assay with EKVX NSCLC; 96.6% with SN12C renal; 87.5% in the assay with UO-31 renal; 88.2% with TK-10 renal; 96.8% in the assay with ACHN renal. Also, the growth with CAKI-1 renal was 90.2%; in the assay on CCRF-CEM leukemia, 101%; in the assay on MOLT-4 leukemia, 116%.
On to `COc1ccc(-c2nc(/C=C3/C(=O)Nc4ccc(F)cc43)c3ccccn23)cc1`, for which the growth with SK-MEL-2 melanoma is 112%; in the assay with EKVX NSCLC, 123%; in the assay with SN12C renal, 106%; with UO-31 renal, 97%; in the assay on TK-10 renal, 116%; in the assay on ACHN renal, 96.5%. The growth in the assay with CAKI-1 renal is 98.2%; in the assay on CCRF-CEM leukemia, 93.9%; with MOLT-4 leukemia, 91.8%.
For the compound `C=C1CCC2C3(C)COC(c4c(OC)cccc4OC)OC3CCC2(C)C1C/C=C1/C(=O)OCC1O` (centres undefined), the growth in the assay with SK-MEL-2 melanoma is 50%; in the assay on EKVX NSCLC, 96.5%; with SN12C renal, 28.2%; with UO-31 renal, 46.2%; with TK-10 renal, 50.5%; with ACHN renal it was 66%. In addition, the growth with CAKI-1 renal was 172%; in the assay on CCRF-CEM leukemia, -33.1% (active); in the assay on MOLT-4 leukemia, 51.4%.
As to `O=C1/C(=C/c2ccccc2)Oc2ccc(O)c(I)c21`, the growth in the assay with SK-MEL-2 melanoma is 95.3%; in the assay on EKVX NSCLC it was 50.8%; in the assay on SN12C renal, 85.7%; in the assay with UO-31 renal, 58.5%; in the assay with TK-10 renal, 181%; with ACHN renal, 103%. The growth in the assay with CAKI-1 renal is 78.6%; in the assay with CCRF-CEM leukemia it was 94.7%; in the assay with MOLT-4 leukemia it was 95.6%.
